Results on 5 compounds are retold here after PubChem BioAssay.

For experiment [1], the system named is Plasmodium falciparum Sir2 (PF13_0152, Sir2A). The experiment is described as follows: Plasmodium falciparum Sir2A binding compounds – biochemical, small-molecule microarray, 635 nm fluorescence, primary screen (AID 1098).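 Note: score merges spot fluorescence intensity with its signal-to-noise ratio.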 Conditions: fluorescence 635 nm, higher = more signal.
Experiment [2] can be described thus: probe aDKK1 binding to arrayed compounds – biochemical, biotinylated probe, 635/667 nm fluorescence, primary screen (AID 1099).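 Note: score merges 667nm spot fluorescence with signal to noise across triplicate slides.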 Conditions: small-molecule microarray, higher = more signal.
The nature of experiment [3]: probe aCHRDL2 binding to arrayed compounds – biochemical, biotinylated probe, 635/667 nm fluorescence, primary screen (AID 1100). Conditions: small-molecule microarray, higher = more signal.
Experiment [4] is described as follows: change in splice reporter luminescence, either direction, cell-based, HEK293, spliceosome inhibition project, primary screen (AID 1101).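 Note: HEK293 cells carrying a splicing-competent luciferase reporter gene; test concentration not given here.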 Conditions: HEK293 splicing luciferase reporter, 24 h, higher = more signal, called active from +8 up or from −8 down.
The target in experiment [5] is Fibroblast growth factor 10 (Homo sapiens) (UniProt O15520). The experiment is described as follows: compounds binding fibroblast growth factor 10 – biochemical, small-molecule microarray, 635 nm fluorescence, primary screen (AID 1102). Conditions: FGF10 binding, fluorescence 635 nm, higher = more signal.
Experiment [6] concerns glycogen synthase kinase-3 (GSK3A per assay name; protocol says GSK3B). The experiment is described as follows: compounds binding glycogen synthase kinase-3 – biochemical, small-molecule microarray, 635 nm fluorescence, GSK3A, primary screen (AID 1103). Note: the record names both GSK3A and GSK3B. Conditions: fluorescence 635 nm, higher = more signal.
The target of experiment [7] is Epidermal growth factor receptor (Homo sapiens) (UniProt P00533). The experiment can be described thus: compounds binding epidermal growth factor receptor – biochemical, small-molecule microarray, 635 nm fluorescence, primary screen (AID 1104).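 Note: score merges 667 nm emission intensity with spot signal to noise over triplicate slides.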 Conditions: EGFR binding, higher = more signal.
The target of experiment [8] is Follistatin-related protein 3 (Homo sapiens) (UniProt O95633). The experiment can be described thus: compounds binding follistatin-related protein 3 – biochemical, small-molecule microarray, 635 nm fluorescence, primary screen (AID 1105).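 Note: score merges emission near 667 nm and signal to noise per printed spot across three slides.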 Conditions: FSTL3 binding, higher = more signal.
Experiment [9] addresses Dickkopf-related protein 1 (Homo sapiens) (UniProt O94907). The experiment can be described thus: small molecules binding DKK1 protein – biochemical, small-molecule microarray, 635 nm fluorescence scan, primary screen (AID 1106).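 Note: score merges emission near 667 nm with signal to noise over three replicate slides.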 Conditions: higher = more signal.
The subject of experiment [10] is Inhibin beta A chain (activin A). The experiment can be described thus: small molecules binding activin A – biochemical, small-molecule microarray, 635 nm fluorescence scan, primary screen (AID 1107).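 Note: mouse activin A protein probed at 4.33 µg/mL on printed slides; score merges bound-protein fluorescence near 667 nm with spot signal-to-noise.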 Conditions: INHBA, higher = more signal.
Experiment [11] has as its system Human papillomavirus type 1a protein E7 (residues 44-93). The experiment can be described thus: small molecules binding HPV E7 44-93 – biochemical, small-molecule microarray, residues 44-93, 635 nm fluorescence, primary screen (AID 1108).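 Note: E7 fragment applied at 1 µg/mL in TBST for 1 h at 4 C; score combines spot fluorescence with its signal to noise ratio.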 Conditions: fluorescence 635 nm, higher = more signal.
Experiment [12] is described as follows: hepatitis C replication reporter changes, two-sided – Huh7 cells, luciferase reporter, HCV replication inhibitor project, primary screen (AID 1109).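 Note: huh7 hepatoma cells harbouring a luciferase neomycin HCV replicon reporter; luciferase luminescence as measure of HCV replicon replication; test concentration not given here.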 Conditions: Huh7 HCV replicon luciferase reporter, 48 h; higher = more signal.
Experiment [13] addresses Left-right determination factor 2 (Homo sapiens) (UniProt O00292). The experiment can be described thus: small molecules binding LEFTY2 protein – biochemical, small-molecule microarray, 635 nm fluorescence scan, primary screen (AID 1110). Conditions: higher = more signal.
In experiment [14] the target is Calmodulin-1 (Homo sapiens) (UniProt P0DP23). The experiment is described as follows: small molecules binding calmodulin-1 with EGTA – biochemical, small-molecule microarray, Cy5-labelled CALM1, profiling panel (AID 1111).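 Note: labelled calmodulin applied in Tris saline Tween buffer holding calcium plus EGTA and DTT.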 Conditions: Cy5-CALM1 binding fluorescence, higher = more signal.
Experiment [15] shares this target. The experiment can be described thus: small molecules binding Ca-loaded calmodulin-1 – biochemical, small-molecule microarray, Cy5-labelled CALM1, plus calcium, artefact control for SMM control-protein annotation, profiling panel (AID 1112).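 Note: score merges spot fluorescence with signal to noise from triplicate slides.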 Conditions: Cy5-CALM1 binding fluorescence, higher = more signal.
Experiment [16] in a line: probe aWnt5a binding to arrayed compounds – biochemical, biotinylated probe, 635/667 nm fluorescence, primary screen (AID 1113).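 Note: score merges 667 nm fluorescence intensity with signal-to-noise per printed feature.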 Conditions: small-molecule microarray, higher = more signal.
Experiment [17] is described as follows: probe aShh binding to arrayed compounds – biochemical, biotinylated probe, 635/667 nm fluorescence, primary screen (AID 1114).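 Note: probe is biotin-labelled aShh protein from a stem cell growth factor screen; measures binding of labelled protein to compounds printed on the slide; score merges feature fluorescence at 667 nm with signal-to-noise.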 Conditions: small-molecule microarray, higher = more signal.
Experiment [18] is described as follows: probe aNog binding to arrayed compounds – biochemical, biotinylated probe, 635/667 nm fluorescence, primary screen (AID 1115).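 Note: probe is biotinylated aNog protein used at 0.15 µg/mL for 1 h at 4 C; z-score combines 667 nm fluorescence of each spot with its signal to noise.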 Conditions: small-molecule microarray, higher = more signal.
In experiment [19] the target is Torsin-1A-interacting protein 1 (Homo sapiens) (UniProt Q5JTV8). The experiment can be described thus: compound microarray binding of lysate hLAP1 – cell lysate, small-molecule microarray, COS7 lysate, 635/667 nm fluorescence, primary screen (AID 1116). Conditions: 635 nm fluorescence, higher = more signal.
Experiment [20] concerns the target Alpha-bungarotoxin (Bungarus multicinctus) (UniProt P60615). The experiment can be described thus: compounds binding labelled alpha-BTX control protein – biochemical, small-molecule microarray, Alexa647 label, 635/667 nm fluorescence, artefact control for SMM control protein annotation, profiling panel (AID 1117). Conditions: alpha-BTX-A647 binding fluorescence, higher = more signal.

The source made the active and inactive calls.

Sequence of Left-right determination factor 2 (Homo sapiens) (O00292 whole entry, looked up): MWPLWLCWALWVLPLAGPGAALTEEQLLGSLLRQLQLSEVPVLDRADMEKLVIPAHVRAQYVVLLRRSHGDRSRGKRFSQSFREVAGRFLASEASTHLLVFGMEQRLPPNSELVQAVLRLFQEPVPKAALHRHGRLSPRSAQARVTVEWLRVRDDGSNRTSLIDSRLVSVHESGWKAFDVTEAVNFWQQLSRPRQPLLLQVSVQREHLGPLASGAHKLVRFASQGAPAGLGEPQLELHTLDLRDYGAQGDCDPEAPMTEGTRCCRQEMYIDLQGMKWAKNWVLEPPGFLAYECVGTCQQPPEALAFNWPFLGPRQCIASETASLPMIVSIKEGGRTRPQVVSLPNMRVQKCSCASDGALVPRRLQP
Sequence of Torsin-1A-interacting protein 1 (Homo sapiens) (Q5JTV8 whole entry, looked up): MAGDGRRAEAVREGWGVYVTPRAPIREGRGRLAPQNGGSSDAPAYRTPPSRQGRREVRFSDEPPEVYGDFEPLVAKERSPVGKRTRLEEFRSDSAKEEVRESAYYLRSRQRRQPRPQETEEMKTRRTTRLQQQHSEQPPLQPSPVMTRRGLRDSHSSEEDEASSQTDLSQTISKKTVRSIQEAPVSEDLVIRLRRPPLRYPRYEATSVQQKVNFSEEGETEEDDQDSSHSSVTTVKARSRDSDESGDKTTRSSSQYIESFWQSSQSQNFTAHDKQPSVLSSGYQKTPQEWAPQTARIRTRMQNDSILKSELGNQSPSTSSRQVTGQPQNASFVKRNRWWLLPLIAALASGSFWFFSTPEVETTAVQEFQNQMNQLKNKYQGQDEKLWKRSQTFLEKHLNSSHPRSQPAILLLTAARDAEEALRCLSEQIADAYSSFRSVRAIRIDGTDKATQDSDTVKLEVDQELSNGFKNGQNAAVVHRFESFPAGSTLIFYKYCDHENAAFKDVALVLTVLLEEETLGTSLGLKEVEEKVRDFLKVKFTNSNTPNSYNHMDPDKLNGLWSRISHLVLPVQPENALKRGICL
Sequence of Follistatin-related protein 3 (Homo sapiens) (O95633 whole entry, looked up): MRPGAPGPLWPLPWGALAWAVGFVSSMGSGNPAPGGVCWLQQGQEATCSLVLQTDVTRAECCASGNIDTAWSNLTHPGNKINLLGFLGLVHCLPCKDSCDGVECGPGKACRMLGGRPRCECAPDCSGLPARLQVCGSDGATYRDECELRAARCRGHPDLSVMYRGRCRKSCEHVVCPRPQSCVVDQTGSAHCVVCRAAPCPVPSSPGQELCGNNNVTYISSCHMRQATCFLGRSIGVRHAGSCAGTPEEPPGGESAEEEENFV
Sequence of Dickkopf-related protein 1 (Homo sapiens) (O94907 whole entry, looked up): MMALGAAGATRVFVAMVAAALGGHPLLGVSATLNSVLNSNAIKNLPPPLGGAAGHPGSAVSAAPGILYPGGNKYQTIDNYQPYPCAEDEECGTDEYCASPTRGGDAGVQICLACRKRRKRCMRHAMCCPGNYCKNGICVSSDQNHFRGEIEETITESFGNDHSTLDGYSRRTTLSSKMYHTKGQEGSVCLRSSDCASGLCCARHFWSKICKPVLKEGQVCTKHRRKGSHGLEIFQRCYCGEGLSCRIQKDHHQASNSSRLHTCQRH
Sequence of Alpha-bungarotoxin (Bungarus multicinctus) (P60615 whole entry, looked up): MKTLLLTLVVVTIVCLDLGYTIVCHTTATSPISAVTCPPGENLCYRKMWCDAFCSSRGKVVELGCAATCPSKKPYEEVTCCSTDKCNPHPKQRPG
Sequence of Fibroblast growth factor 10 (Homo sapiens) (O15520 whole entry, looked up): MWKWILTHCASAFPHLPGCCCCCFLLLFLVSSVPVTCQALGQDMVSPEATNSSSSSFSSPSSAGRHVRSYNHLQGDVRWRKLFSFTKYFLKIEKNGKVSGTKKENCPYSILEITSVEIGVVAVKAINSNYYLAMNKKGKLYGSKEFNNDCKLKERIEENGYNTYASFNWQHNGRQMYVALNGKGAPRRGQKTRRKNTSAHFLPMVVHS
Sequence of Epidermal growth factor receptor (Homo sapiens) (P00533 whole entry, looked up): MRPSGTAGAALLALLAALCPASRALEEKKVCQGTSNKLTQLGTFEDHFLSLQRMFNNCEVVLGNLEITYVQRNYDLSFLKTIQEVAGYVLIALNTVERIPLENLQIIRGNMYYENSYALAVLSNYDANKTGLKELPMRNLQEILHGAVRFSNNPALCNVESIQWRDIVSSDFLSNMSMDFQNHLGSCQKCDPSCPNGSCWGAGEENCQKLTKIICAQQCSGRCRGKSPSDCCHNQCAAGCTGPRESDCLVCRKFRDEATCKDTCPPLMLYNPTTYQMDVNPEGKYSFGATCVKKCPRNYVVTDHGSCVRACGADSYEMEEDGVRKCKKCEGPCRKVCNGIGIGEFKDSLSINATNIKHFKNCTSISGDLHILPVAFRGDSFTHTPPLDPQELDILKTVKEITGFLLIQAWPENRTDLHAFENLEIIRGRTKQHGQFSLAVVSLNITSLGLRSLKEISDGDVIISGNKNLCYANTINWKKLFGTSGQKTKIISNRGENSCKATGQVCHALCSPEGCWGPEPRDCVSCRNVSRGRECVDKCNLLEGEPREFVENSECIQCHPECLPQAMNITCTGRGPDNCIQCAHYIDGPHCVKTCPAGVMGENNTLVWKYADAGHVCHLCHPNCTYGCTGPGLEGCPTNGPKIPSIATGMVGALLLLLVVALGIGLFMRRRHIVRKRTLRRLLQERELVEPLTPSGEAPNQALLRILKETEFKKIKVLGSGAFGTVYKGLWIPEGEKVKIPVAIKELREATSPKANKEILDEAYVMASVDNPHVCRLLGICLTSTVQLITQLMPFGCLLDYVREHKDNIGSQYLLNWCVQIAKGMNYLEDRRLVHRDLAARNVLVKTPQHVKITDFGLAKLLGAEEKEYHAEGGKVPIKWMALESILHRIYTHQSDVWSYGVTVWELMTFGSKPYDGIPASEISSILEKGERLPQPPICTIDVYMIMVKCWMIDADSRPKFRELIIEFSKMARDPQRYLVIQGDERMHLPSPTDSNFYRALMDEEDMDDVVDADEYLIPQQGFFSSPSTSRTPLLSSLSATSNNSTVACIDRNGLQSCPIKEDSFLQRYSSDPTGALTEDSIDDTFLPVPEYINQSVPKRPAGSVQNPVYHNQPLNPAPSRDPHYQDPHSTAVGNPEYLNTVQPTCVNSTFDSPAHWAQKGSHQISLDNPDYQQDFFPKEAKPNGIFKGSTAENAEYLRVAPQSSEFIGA

With `CN1CCC(CCCO)=CC1C1CC1` (stereo not given), the composite z-score in [1] is 0.537; in [2], -0.499; in experiment [3], -0.896; in [5], 0.59; in experiment [6], 0.348; in experiment [7], 0.0647. Also, the composite z-score in experiment [8] is 0.0254; in experiment [9] it was 0.293; in experiment [10], 0.719; in experiment [11], -0.416; in [13] it was 0.637; in [14], -1.21. For the same compound, the composite z-score is -1.36 in [15]; -0.172 in [16]; -0.138 in experiment [17]; -0.473 in experiment [18]; -0.434 in experiment [19]; -0.234 in experiment [20]. For the same compound, the z-score was -1.18 (inactive) in experiment [4] and 0.306 in experiment [12].

Regarding `COCCOC(=O)N1C(=O)[C@@]2(c3ccccc31)[C@H](C(=O)N1CCc3cc(OC)c(OC)cc3C1)[C@H]1C(=O)O[C@H](c3ccccc3)[C@H](c3ccccc3)N1[C@@H]2c1ccccc1OCCO`, the composite z-score stood at 1 in experiment [1]; 0.401 in experiment [2]; 0.339 in experiment [3]; 0.626 in experiment [5]; 1.28 in experiment [6]; 0.329 in experiment [7]. For the same compound, the composite z-score in experiment [8] was found to be 0.606; in experiment [9], 0.214; in experiment [10], 0.635; in experiment [11] it was 0.583; in experiment [13], 0.284; in experiment [14], 1.25. In addition, the composite z-score in experiment [15] was 0.868; in experiment [16] it was -0.124; in experiment [17], 0.319; in experiment [18], 0.185; in [19], 0.987; in experiment [20] it was 2.42. Further, the z-score is -0.237 (inactive) in experiment [4] and -1.51 in experiment [12].

As for `C[C@H]1COC(=O)[C@@H]2CCCN2C(=O)[C@@H](C)COC(=O)[C@@H]2CCCN2C1=O`, the composite z-score in experiment [1] is -0.0175; in experiment [2], -0.37; in [3], -0.675; in [5], 0.419; in experiment [6], -0.295; in [7], 0.514. Further, the composite z-score in experiment [8] was -0.0914; in experiment [9], 0.563; in [10], -0.0885; in experiment [11] it was -0.663; in experiment [13], 0.417; in experiment [14], -0.835. The composite z-score is -1.09 in experiment [15]; -0.124 in experiment [16]; -0.0626 in experiment [17]; -0.367 in experiment [18]; -0.392 in experiment [19]; -0.394 in [20]. Besides, the z-score in experiment [4] was -0.0582 (inactive); in experiment [12], -0.004.

On to `C#CCCCON=C1C[C@@H](O)[C@@H](O)[C@@H]2[C@@H]3C(=O)N(Cc4ccc5c(c4)OCO5)C(=O)[C@@H]3CC[C@@H]12`, for which the composite z-score in experiment [1] is 0.211; in experiment [2], -0.136; in experiment [3], 0.0822; in [5] it was 0.42; in experiment [6], 0.257; in experiment [7], 0.336. The composite z-score in [8] came to 0.862; in experiment [9] it was 0.278; in experiment [10] it was 0.308; in experiment [11], 0.449; in experiment [13], 0.448; in [14] it was 0.127. Further, the composite z-score in experiment [15] is -0.19; in experiment [16], -0.096; in [17], 0.147; in [18], 0.0136; in experiment [19], -0.0849; in experiment [20], 1.4. Further, the figures for the z-score in experiment [4] and in [12] were -0.117 (inactive) and 0.0713, respectively.

For the compound `CO[C@H]1COC(=O)[C@@H](C)COC(=O)[C@H](Cc2ccccc2)NC(=O)CC=C[C@H]1C`, the composite z-score was 0.7 in experiment [1]; -0.416 in experiment [2]; -1.09 in experiment [3]; 0.457 in [5]; 0.0364 in experiment [6]; 1.04 in [7]. Besides, the composite z-score in experiment [8] is 1.06; in experiment [9], 1.5; in experiment [10], 1.15; in [11], 0.334; in experiment [13], 0.726; in [14], -1.69. The composite z-score in experiment [15] was -1.8; in experiment [16], -0.135; in experiment [17] it was -0.143; in experiment [18] it was -0.454; in [19], -0.115; in experiment [20], 0.0209. The results for the z-score in experiment [4] and in [12] were -0.776 (inactive) and -0.082, respectively.
